Hit rate of the full screen: of about 330,000 compounds, about 10,000 (3%) were called active. The full list was thinned out, with actives kept by preference. A number with no mark means an inactive call.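 The calls were made as follows: active = inhibition of at least 50% at 8 µM in the primary screen; inactive = the rest.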
Molecular target: Protein Mdm4 (Homo sapiens) + E3 ubiquitin-protein ligase Mdm2 (Homo sapiens) (UniProt O15151+Q00987)
Test: inhibitors of human Mdm2-MdmX association, primary screen, cell-based, luminescence, split luciferase, SaOS-2, uHTS (AID 485346)
Details: SaOS-2 split-luciferase Mdm2/MdmX complementation, at 8 µM, active compounds read high

Sequence of Protein Mdm4 (Homo sapiens) + E3 ubiquitin-protein ligase Mdm2 (Homo sapiens) (O15151 whole entry, looked up): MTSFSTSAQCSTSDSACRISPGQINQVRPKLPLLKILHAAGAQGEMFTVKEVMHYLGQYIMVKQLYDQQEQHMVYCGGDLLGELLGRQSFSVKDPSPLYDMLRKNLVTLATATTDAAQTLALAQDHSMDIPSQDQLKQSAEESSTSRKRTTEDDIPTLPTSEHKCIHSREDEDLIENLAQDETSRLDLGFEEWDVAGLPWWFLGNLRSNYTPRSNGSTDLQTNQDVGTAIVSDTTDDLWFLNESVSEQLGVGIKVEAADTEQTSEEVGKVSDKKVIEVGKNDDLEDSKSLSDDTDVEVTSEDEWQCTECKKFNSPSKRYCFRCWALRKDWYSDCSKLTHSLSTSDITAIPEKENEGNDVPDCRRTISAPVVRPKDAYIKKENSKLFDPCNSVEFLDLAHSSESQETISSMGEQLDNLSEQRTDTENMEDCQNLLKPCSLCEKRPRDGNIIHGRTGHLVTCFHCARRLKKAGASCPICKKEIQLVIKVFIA
Sequence of Protein Mdm4 (Homo sapiens) + E3 ubiquitin-protein ligase Mdm2 (Homo sapiens) (Q00987 whole entry, looked up): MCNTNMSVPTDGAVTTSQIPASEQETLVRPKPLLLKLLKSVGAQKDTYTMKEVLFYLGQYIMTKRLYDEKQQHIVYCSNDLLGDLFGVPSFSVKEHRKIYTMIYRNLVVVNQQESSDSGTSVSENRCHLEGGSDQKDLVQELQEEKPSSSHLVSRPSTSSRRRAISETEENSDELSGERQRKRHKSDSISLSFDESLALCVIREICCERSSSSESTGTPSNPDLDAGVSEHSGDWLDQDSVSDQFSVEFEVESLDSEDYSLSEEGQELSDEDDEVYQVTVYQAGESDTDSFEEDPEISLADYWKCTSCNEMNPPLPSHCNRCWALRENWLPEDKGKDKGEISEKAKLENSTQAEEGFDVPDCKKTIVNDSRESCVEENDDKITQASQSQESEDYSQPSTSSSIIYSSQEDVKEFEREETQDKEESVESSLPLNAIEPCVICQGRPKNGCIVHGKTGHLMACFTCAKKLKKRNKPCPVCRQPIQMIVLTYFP

SMILES | inhibition
COc1cc(/C=C/C(=O)OCC(=O)c2ccccc2)cc(OC)c1OC | 20.5%
O=[N+]([O-])c1ccc(F)cc1Oc1nc(-c2cccnc2)nc2ccccc12 | 27.2%
COc1ccc(/C=C/c2c(-c3cccc(C)c3)oc3ccc(-c4ccc5c(c4)OCO5)cc23)cc1 | 6.97%
COc1ccccc1NC(=O)c1c(Br)cnn1C | -30.1%
Cc1c(NC(=O)CSc2cccc3cccnc23)c(=O)n(-c2ccccc2)n1C | 65.2% (active)
C=CCn1c(C23CC4CC(CC(C4)C2)C3)n[nH]c1=S | 9.22%
COc1ccc(-c2cn3ccc(C)cc3n2)cc1 | 33.6%
O=C1C=C(c2cc(C(F)(F)F)cc(C(F)(F)F)c2)C[C@@H](c2ccc3c(c2)OCO3)C1 | 15.2%
COc1cc(N)c(Cl)cc1C(=O)OCC(=O)c1ccc2c(c1)NC(=O)CO2 | 18.8%
CC1CCCN(CC(O)COCc2ccccc2)C1 (stereo unspecified) | 3.39%
CCC1CCCCN1CCCNC(=O)C1CCC(Cn2c(=O)[nH]c3ccccc3c2=O)CC1 (stereo unspecified) | -28.9%
Cc1cc(=O)[nH]c2nnnn12 | 6.21%
C=CCn1c(=S)[nH]c2scc(-c3ccco3)c2c1=O | -19.1%
COc1ccc(C2CC(c3cccs3)=NN2C(=O)CCC(=O)O)cc1OC (stereo unspecified) | 17.5%
OC(CN=c1sc2ccccc2n1CC(O)COc1ccccc1)COc1ccccc1 (stereo unspecified) | 33.4%
Cc1ccc(S(=O)(=O)N(CC(=O)N/N=C/c2ccc(F)cc2)c2cccc3cccnc23)cc1 | 4.5%
Cc1ccc(Nc2nc(CSc3nnc(-c4ccncc4)n3-c3ccccc3C)cs2)cc1 | 38.1%
Fc1ccc(N2N=C(c3cccs3)CC2c2ccco2)c(F)c1 (stereo unspecified) | 2.13%
O=C(c1ccc[nH]c1=S)N1CCN(S(=O)(=O)c2ccc(Br)cc2Cl)CC1 | 2.6%
Cc1ccc(N2C(=O)CC(Sc3ncn[nH]3)C2=O)cc1 (stereo unspecified) | 7.7%
CCN(CC)CCN1C(=O)C2C(C(=O)Nc3ccc(Br)cc3)C3C=CC2(O3)C1C(=O)NC1CCCCC1 (stereo unspecified) | -3.95%
CN(C)/C=C(/C(=O)c1ccccc1Cl)S(C)(=O)=O | -2.89%
Cc1cc(C)cc(NC(=S)NCc2ccc(F)cc2)c1 | -4.57%

SMILES | inhibition
O=c1[nH]c(CCl)nc2cc(-c3ccc(Cl)cc3)sc12 | 80.8% (active)
COc1ccc(S(=O)(=O)N2CCC(C(=O)N3CCc4ccccc4C3)CC2)cc1OC | -18.3%
Clc1ccc(-c2nc3ccccn3c2CN2CCSCC2)cc1 | 15.3%
CC(=O)NCCc1ccc(S(=O)(=O)Nc2ccc(C)c(S(=O)(=O)N3CCOCC3)c2)cc1 | 2.62%
O=C1[C@H]2[C@@H](c3ccc(F)cc3)N3C(=O)N(c4ccc(C(F)(F)F)cc4)C(=O)[C@@]3(Cc3ccccc3)[C@H]2C(=O)N1C1CCCCC1 | 95.3% (active)
Cc1cc([N+](=O)[O-])nn1CCCC(=O)Nc1cccnc1Cl | 21.4%
CC(C)c1cc(C(=O)N/N=C/C(Br)=C/c2ccccc2)n[nH]1 | 66.1% (active)
Cc1c(NS(=O)(=O)c2cc(C(=O)NCCc3ccc(F)cc3)cc(Cl)c2Cl)c(=O)n(-c2ccccc2)n1C | 1.11%
Oc1c(Br)cccc1/C=N/Nc1c(F)c(F)c(F)c(F)c1F | 82.4% (active)
Cc1ccc(N(Cc2ccc(C(=O)Nc3ccccc3C(=O)NCc3ccco3)cc2)S(C)(=O)=O)cc1C | 38.7%
N#CC1(NC(=O)COC(=O)CSc2ccc(F)cc2)CCCCC1 | 6.22%
O=C(c1ccccc1)N1N=C(c2ccccc2O)CC1c1ccc(Br)cc1 (stereo unspecified) | 12%
CC(=O)Nc1ccc(NC(=O)C(NS(=O)(=O)c2ccc3c(c2)OCCO3)C(C)C)cc1 (stereo unspecified) | 1.24%
CCC/C(O)=C1\C(=O)CC(C)(C)CC1=Nc1ccccc1OC | 17.5%
CC1=C(C(N)=O)C(c2ccc3c(c2)OCO3)n2nc(-c3cccc(C)c3)nc2N1 (stereo unspecified) | 7.35%
Cc1nc2ccccc2c(=O)n1NC(=O)c1ccccc1 | -5.89%
N#Cc1cccc(NC(=O)COC(=O)c2ccccc2C(=O)c2ccc(Cl)c([N+](=O)[O-])c2)c1 | 98.1% (active)
Cc1ccc(C(=O)NCCc2nnc(SCC(=O)Nc3cccc(C(=O)O)c3)n2C)cc1 | -17.8%
COc1ccc(CN2CCN(C(=O)c3cc(C4CC4)nn3-c3ccccc3)CC2)cc1F | 12.7%
CNC(=S)N/N=C/c1cn(Cc2ccc(C)cc2)c2ccccc12 | 42.2%
O=C(Nc1nnc(-c2ccccc2)o1)c1cc(-c2cccs2)nc2ccccc12 | 51% (active)
O=C(CN1CCN(S(=O)(=O)c2ccc3ccccc3c2)CC1)NC(=O)NC1CCCCC1 | 40.4%
O=C(Nc1nc(-c2ccco2)c(-c2ccco2)s1)c1ccco1 | 27%

SMILES | inhibition
CC(=O)Nc1ccc(NC(=O)C(C)OC(=O)c2ccccc2C(=O)c2ccc(Cl)c([N+](=O)[O-])c2)cc1 (stereo unspecified) | 98.6% (active)
O=C(Cc1ccccc1)N1N=C(c2ccncc2)CC1(O)C(F)(F)F (stereo unspecified) | 13.3%
CCCCN(CC)CCCNC(=O)c1ccc(CSc2nc3ccncc3[nH]2)cc1 | 6.18%
O=C(CCNC(=O)c1ccccc1Cl)NCc1ccco1 | 2.16%
O=C(Nc1ccc(-c2csc(Nc3cccc(C(F)(F)F)c3)n2)cc1)c1cccc(C(F)(F)F)c1 | 69.4% (active)
O=C(O)CS/C(=C\c1ccc(F)cc1)c1nc2ccccc2s1 | 21.7%
O=C1N[C@@H](c2ccccc2)COC(=O)[C@H](Cc2ccc(F)cc2)C/C=C\C[C@@H]1CC(=O)N(CCO)Cc1ccccc1 | 9.71%
CCC12CN3CC(CC)(CN(C1)C31C(=O)N(C)c3ccc(C)cc31)C2=O (stereo unspecified) | 5.2%
CCc1nc(C)cn1S(=O)(=O)c1cc([N+](=O)[O-])ccc1Cl | 66.2% (active)
O=C(Nc1ccc2c(c1)nc1n2CCCCC1)c1cc(S(=O)(=O)N2CCOCC2)ccc1Cl | 4.51%
COc1cc(SC)ccc1C(=O)Nc1cc(C)ccn1 | -133%
Cc1cccc(OCC(O)Cn2c(N3CCCCC3)nc3c2c(=O)[nH]c(=O)n3C)c1 (stereo unspecified) | -19.9%
C/C=C/C=C/C(=O)O | 19.9%
O=C(Nc1cccc(Br)c1)c1ccc2snnc2c1 | -3.74%
CCCNc1c(N)c(=O)c1=O | 12.6%
COc1ccccc1-n1nnnc1SCC(=O)NC(=O)Cc1ccccc1 | -11.3%
Cc1cc([N+](=O)[O-])c(-c2ccc(/C=N/n3cnnc3)o2)cc1Cl | 26.5%
O=C(NC1C2CC3CC(C2)CC1C3)c1ccc(N2CCNCC2)c([N+](=O)[O-])c1 (stereo unspecified) | 34.8%
COc1cccc(CNC(=O)Cc2csc(Nc3nc(=S)[nH]c4ccccc34)n2)c1 | 60.5% (active)
C=CCn1c(=S)[nH]c2nc3c(cc2c1=O)COC(C)(C)C3 | -32.6%
COc1cc(NC(=S)NCCSc2ccc(C)cc2)cc(OC)c1 | 27.5%
Nc1ccc2nn(-c3ccc(Cl)cc3)nc2c1 | -91.9%
C=CCOc1ccc(/C=C2\SC(=S)N(CCC(=O)O)C2=O)cc1 | 42%

SMILES | inhibition
CCOc1ccccc1OCCCNCc1ccccc1 | -6.93%
CCOC(=O)N1CCN(C(=O)c2ccc(S(=O)(=O)Nc3cccc(C(F)(F)F)c3)cc2)CC1 | 5.75%
COc1ccc(C2c3c(C)nn(-c4ccccc4)c3NC(=O)N2c2ccccc2)cc1 (stereo unspecified) | 9.76%
CC(NC(=O)c1cccc(S(=O)(=O)N2CCc3ccccc3C2)c1)c1ccco1 (stereo unspecified) | 3.48%
COc1ccc(N2CCN(S(=O)(=O)CCNC(=O)C34CC5CC(CC(C5)C3)C4)CC2)cc1 | 17.2%
Cc1ccc(NC(=O)C(=O)NCC2CCN(C(=O)c3cccc([N+](=O)[O-])c3)CC2)cc1 | -4.26%
CC(=O)Nc1ccc(NC(=O)COC(=O)c2ccccc2C(=O)c2ccccc2)cc1 | 2.79%
CC(C)OCCCNC(=O)CN1C(=O)/C(=C/c2ccccc2F)Oc2ccccc21 | 13.4%
COc1ccccc1CNC(=O)CCCN1C(=O)NC2(CCCC2)C1=O | 20.4%
Cc1noc(C)c1-c1ccc2ncnc(NC(C)c3ccco3)c2c1 (stereo unspecified) | 83.9% (active)
O=C(Oc1c(-c2ccco2)oc2ccccc2c1=O)c1cccnc1 | 56.6% (active)
COc1ccc(C)cc1NC(=O)CCCN1C(=O)NC(C)(C)C1=O | 7.88%
O=C(/C(=C/c1cccc(Cl)c1)c1nc2ccccc2[nH]1)c1ccccc1 | 100% (active)
NNC(=O)c1ccc(COCC(F)(F)C(F)F)cc1 | 6.42%
CCn1c(CNC(=O)c2cc(OC)c(OC)c(OC)c2)cc2cc(C)ccc21 | 18.3%
O=C(N/N=C/c1sc(N2CCCCC2)nc1-c1cccs1)c1cccnc1 | 57.4% (active)
COC(=O)Nc1ncc(CN2C(=O)c3ccccc3C2=O)s1 | 12.4%
COCC1CCN(C(=O)C2CCC(=O)N(CC3CCCCC3)C2)CC1 (stereo unspecified) | -3.42%
O=C(Nc1ccc(C(=O)N2CCOCC2)cc1)Nc1cccc(C(F)(F)F)c1 | 54.6% (active)
O=C(/C=C/c1ccccc1)Nc1nnc(SCC(=O)c2ccc3ccccc3c2)s1 | 69.7% (active)
COc1ccc(NC(=O)c2cc(-c3cc(OC)c(OC)c(OC)c3)nc3ccccc23)c(OC)c1 | 61.6% (active)
Cc1[nH]c(C)c(S(=O)(=O)N2CCN(c3cccc(C(F)(F)F)c3)CC2)c1C(=O)N1CCCCC1 | 76.3% (active)

Source: PubChem BioAssay AID485346 (Sanford-Burnham Center for Chemical Genomics, 2010)
